Source: PubChem BioAssay (NCI)
The panel holds about 83,000 compounds, 20% with a hit somewhere; the sample as a whole holds those more often.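 Growth was measured after 48 h exposure to one concentration of compound in 96-well plates. Values under 10 count as active.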 A number with no mark means an inactive call. The source made the active and inactive calls.

Columns and labels:
Experiment in all cases: NCI-60 one-dose screen, 48 h (100 = growth as untreated, 0 = no growth, -100 = all killed)
Conditions in all cases: 10 µM unless noted
[1] = test system: MOLT-4 leukemia
[2] = test system: SR leukemia
[3] = test system: RPMI-8226 leukemia
[4] = test system: OVCAR-8 ovarian
[5] = test system: OVCAR-5 ovarian
[6] = test system: OVCAR-4 ovarian
[7] = test system: SK-OV-3 ovarian
[8] = test system: IGROV1 ovarian
[9] = test system: OVCAR-3 ovarian
[10] = test system: HS 578T breast

SMILES	growth [1]	growth [2]	growth [3]	growth [4]	growth [5]	growth [6]	growth [7]	growth [8]	growth [9]	growth [10]
COC(=O)[C@@H](C)C[C@H](Cc1ccccc1)NC(=O)c1csc([C@@H](C[C@H](C(C)C)N(C)C(=O)[C@@H](NC(=O)[C@H]2CCCCN2C)C(C)C)OC(C)=O)n1	4.52% (active)	6.8% (active)	8.34% (active)	22.7%	26.4%	44.6%	13.4%	25.7%	-24.4% (active)	-2.62% (active)
CC12CC=CCC1CCC1C2CCC2(C)C(c3ccc(=O)oc3)CCC12O (centres undefined)	-15.7% (active)	-3.66% (active)	-9.88% (active)	-41.8% (active)	-80.6% (active)	-48.1% (active)	-8.44% (active)	-12.3% (active)	-76.8% (active)	-18.5% (active)
CC(=O)O[C@H]1C(=O)[C@@]2(C)[C@H]([C@H](OC(=O)c3ccccc3)[C@]3(O)C[C@H](OC(=O)[C@H](OC(=O)OC[C@H]4COC(C)(C)O4)[C@@H](NC(=O)c4ccccc4)c4ccccc4)C(C)=C1C3(C)C)[C@]1(OC(C)=O)CO[C@@H]1C[C@@H]2O	11.7%	17.9%	6.27% (active)	15.9%	6.17% (active)	55.6%	22.2%	18.8%	6.13% (active)	3.36% (active)
C=C1C[C@](OC)([C@H](O)C(=O)N[C@@H](OC)[C@@H]2C[C@@H](O)C(C)(C)[C@@H](C[C@@H](COC)OC)O2)O[C@H](C)[C@@H]1C	-51.7% (active)	-39.2% (active)	-72.5% (active)	-20.8% (active)	-29.8% (active)	-38.4% (active)	-9.43% (active)	-66.8% (active)	-43.9% (active)	-46.2% (active)
CCOC(=O)[C@@H](C)C[C@H](Cc1ccccc1)NC(=O)c1csc([C@@H](C[C@H](C(C)C)N(C)C(=O)[C@H](CC)NC(=O)[C@H]2CCCCN2C)OC(C)=O)n1	9.18% (active)	6.66% (active)	19.2%	5.75% (active)	31.5%	37.4%	20.9%	22.6%	-6.1% (active)	9.11% (active)
CC[C@H](C)[C@H](NC(=O)C12C3C4C1C1C2C3C41NC(C)=O)C(=O)N(C)[C@H](C[C@@H](OC(C)=O)c1nc(C(=O)N[C@@H](Cc2ccccc2)C[C@H](C)C(=O)OC)cs1)C(C)C (some centres undefined)	17.7%	16.6%	2.37% (active)	17%	47.8%	38.7%	48.5%	31.1%	-33.8% (active)	18.6%
CC(C)(C)N1CC1C#N (centres undefined)	98.4%	97.6%	99.2%	103%	99.5%	119%	101%	103%	101%	104%
CCc1ccccc1[C@@H]1C[C@]2(C)CCO[C@@H]2OO1	105%	102%	100%	96%	109%	96.3%	107%	108%	113%	101%
CC(=O)O[C@H](C[C@H](C(C)C)N(C)C(=O)[C@@H](NC(=O)[C@H]1CCCN1C)C(C)C)c1nc(C(=O)N[C@@H](Cc2ccccc2)C[C@H](C)C(=O)O)c(C)s1	18.9%	8.27% (active)	19.8%	17.9%	36.1%	48.2%	6.85% (active)	30.2%	-22.9% (active)	23.8%
CC[C@H](C)[C@H](NC(=O)C12C3C4C1C1C2C3C41NC)C(=O)N(C)[C@H](C[C@@H](OC(C)=O)c1nc(C(=O)N[C@@H](Cc2ccccc2)C[C@H](C)C(=O)OC)cs1)C(C)C (some centres undefined)	24.9%	20%	3.54% (active)	20.4%	43.5%	45.5%	17.1%	36.9%	-28.1% (active)	13%
C[C@]12CCc3nc(Nc4ccccc4F)sc3C1=CC[C@@H]1[C@@H]2CC[C@]2(C)C(=O)CC[C@@H]12	14.2%	11.4%	15%	70.8%	76.5%	73.9%	72.6%	61.8%	29.2%	67.8%
Cc1ccccc1NC(=NCCCN1CC1)Nc1ccccc1C	70.8%	69.7%	95.2%	82.6%	123%	88.9%	79.9%	82%	90.4%	97.4%
CCCCCCC(=O)NC1=C(N2CC2)C(=O)C(NC(=O)CCCCCC)=C(N2CC2)C1=O	49%	40.7%	56.1%	32%	93%	30.9%	39.8%	20.3%	-53.4% (active)	88.2%
COC(=O)[C@@H](C)C[C@H](Cc1ccccc1)NC(=O)c1csc([C@@H](C[C@H](C(C)C)N(C)C(=O)[C@@H](NC(=O)[C@H]2CCCCN2C)C2CCCCC2)OC(C)=O)n1	3.17% (active)	4.79% (active)	4.31% (active)	14.6%	23.1%	36.7%	-1.95% (active)	22.3%	-21.5% (active)	-6.6% (active)
COc1ccc(N(CC(=O)NCCC[Te]c2ccccc2)C(=O)CNC(=O)OC(C)(C)C)cc1	12.1%	12.7%	13%	9.87% (active)	22%	118%	-7.96% (active)	4.89% (active)	103%	11.7%
[Cl][Hg][n]1c(-c2ccco2)nc2ccccc21	88.3%	64.2%	92.7%	106%	117%	100%	119%	90.5%		93.9%
CC(C)(C)C(=O)OCOP(=O)(OCOC(=O)C(C)(C)C)C1CCCN(O)C1=O (centres undefined)	3.92% (active)	13.7%	-18% (active)	5.69% (active)	32.5%	11.2%	12.2%	-4.01% (active)	4.08% (active)	-8.85% (active)
NC(=O)C(Br)c1ccccc1 (centres undefined)	74.2%	46.1%	96.6%	90.8%	114%	89.6%	117%	80.3%	91.9%	103%
CC(=O)O[C@H]1CC[C@H]2[C@@H]3CC=C4c5nc(-c6ccccc6)sc5CC[C@]4(C)[C@H]3CC[C@]12C	46.1%	8.39% (active)	-37.3% (active)	77.9%	75.9%	87.2%	94.5%	97.2%	92.9%	64.2%
c1cc2c(c3c1CCNC3)OCO2	100%	93%	109%	107%	108%	110%	92.6%	99.9%	118%	112%
c1cnc2[nH]cc(-c3csc(-c4cn(CCCCN5CCOCC5)c5ccccc45)n3)c2c1	13.1%	-20.1% (active)	32.6%	60.6%	72.5%	74.8%	81.1%	34.9%	59.8%	54.9%
COC(=O)[C@@H](C)C[C@H](Cc1ccc2ccccc2c1)NC(=O)c1csc([C@@H](C[C@H](C(C)C)N(C)C(=O)[C@@H](NC(=O)[C@H]2CCCCN2C)C(C)C)OC(C)=O)n1	-2.64% (active)	6.75% (active)	23.3%	37.9%	77.6%	53%	56.5%	22.7%	55.8%	40.8%
